Source: PubChem BioAssay (NCI)
This is part of a sample that, as a whole, favours compounds with a hit. Of some 83,000 tested, about 20% had one in any assay.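 In brief: 96-well plates, 48 h treatment, single concentration, percent growth endpoint.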 Values without a mark were called inactive. Active and inactive are the calls of the source. Rule for the calls: active = growth percent below 10; inactive = the rest.

Experiments:
Test in all cases: NCI-60 one-dose screen, 48 h (100 = growth as untreated, 0 = no growth, -100 = all killed)
[1] = tested on: SK-MEL-2 melanoma; details: 10 µM unless noted
[2] = tested on: EKVX NSCLC; details: 10 µM unless noted
[3] = tested on: SN12C renal; details: 10 µM unless noted
[4] = tested on: UO-31 renal; details: 10 µM unless noted
[5] = tested on: TK-10 renal; details: 10 µM unless noted
[6] = tested on: ACHN renal; details: 10 µM unless noted
[7] = tested on: CAKI-1 renal; details: 10 µM unless noted
[8] = tested on: CCRF-CEM leukemia; details: 10 µM unless noted
[9] = tested on: MOLT-4 leukemia; details: 10 µM unless noted
[10] = tested on: SR leukemia; details: 10 µM unless noted
[11] = tested on: OVCAR-8 ovarian; details: 10 µM unless noted
[12] = tested on: OVCAR-5 ovarian; details: 10 µM unless noted
[13] = tested on: OVCAR-4 ovarian; details: 10 µM unless noted
[14] = tested on: IGROV1 ovarian; details: 10 µM unless noted
[15] = tested on: OVCAR-3 ovarian; details: 10 µM unless noted
[16] = tested on: HS 578T breast; details: 10 µM unless noted
[17] = tested on: NCI/ADR-RES ovarian; details: 10 µM unless noted
[18] = tested on: RPMI-8226 leukemia; details: 10 µM
[19] = tested on: A498 renal; details: 10 µM unless noted
[20] = tested on: SK-OV-3 ovarian; details: 10 µM

| Structure (SMILES) | growth [1] | growth [2] | growth [3] | growth [4] | growth [5] | growth [6] | growth [7] | growth [8] | growth [9] | growth [10] | growth [11] | growth [12] | growth [13] | growth [14] | growth [15] | growth [16] | growth [17] | growth [18] | growth [19] | growth [20] |
| --- | --- | --- | --- | --- | --- | --- | --- | --- | --- | --- | --- | --- | --- | --- | --- | --- | --- | --- | --- | --- |
| Cl.Fc1c[c-]c(-c2ccccn2)c(F)c1.[Pt].c1ccc([PH+](CC[PH+](c2ccccc2)c2ccccc2)c2ccccc2)cc1 | -76.8% (active) | -99.2% (active) | -75.8% (active) | -92.4% (active) | -83.7% (active) | -97.9% (active) | -83.5% (active) | -43% (active) | -26.8% (active) | -6.03% (active) | -29.1% (active) | -93.4% (active) | -87.8% (active) | -75.5% (active) | -97.2% (active) | -44.6% (active) | -35.4% (active) |  |  |  |
| COC(=O)c1c2c(c(C)[n+]([O-])c1C)C(=O)C=C(NCc1cccc(Cl)c1)C2=O | -32.8% (active) | -57.3% (active) | -90.7% (active) | -18.5% (active) | 14.5% | -44.8% (active) | -14.3% (active) | -11.2% (active) | -34.8% (active) | 1.95% (active) | -14.4% (active) | -87.2% (active) |  | -53.9% (active) | -35.7% (active) | -23.2% (active) | -12.7% (active) | -31.9% (active) |  |  |
| O=c1oc2ccccc2cc1-c1csc(N=Nc2c(O)[nH]c3ccc(Cl)cc23)n1 | 107% | 103% | 100% | 98.2% | 106% | 101% | 94.9% | 94.2% | 105% | 102% | 96.3% | 96.2% |  | 107% | 107% | 105% | 105% | 105% |  |  |
| COC(=O)c1c2c(c(C)[n+]([O-])c1C)C(=O)C=C(NCc1ccc(Cl)cc1)C2=O | -30.9% (active) | -50% (active) | -84.9% (active) | -9.07% (active) | 21.7% | -19.1% (active) | -3.15% (active) | -6.94% (active) | -32.2% (active) | 3.91% (active) | 2.34% (active) | -69% (active) |  | -50.9% (active) | -28.6% (active) | -19% (active) | -15.1% (active) | -16.2% (active) |  |  |
| CC(=O)OC[C@]1(C)C=C2C(=O)[C@](C)(O)C3(CC3)C(C)=C2[C@H]1OC(C)=O | 103% | 114% | 83.6% | 41.5% | 99.1% | 51.3% | 84.2% | 95.1% | 109% | 62.8% | 75.9% | 91.3% |  | 91.1% | 94.9% | 96% | 75% | 84.1% |  |  |
| COc1ccc(C2SC(C)C(=O)N2CCc2cccs2)cc1OC (stereo unspecified) | 93% | 66.4% | 90.1% | 79.2% | 113% | 80.1% |  | 75.9% | 64.7% | 63.8% | 85.1% | 104% | 62.8% | 79.6% | 95.3% | 95.4% | 86.1% | 68.8% | 81.9% | 102% |
| CC(C)NCC(O)COc1ccc(CCOCC2CC2)cc1 (stereo unspecified) | 109% | 98.4% | 96.9% | 76.9% | 111% | 109% | 99.3% | 93.8% | 88.3% | 78.3% | 93% | 107% | 82.5% | 113% | 112% | 109% |  |  |  | 113% |
| O=C(N/N=C(\CS(=O)(=O)c1ccccc1)c1cc2cc(Br)ccc2oc1=O)c1ccccc1 | 105% | 94.2% | 96.1% | 94.4% | 108% | 103% | 90.6% | 131% | 140% | 122% | 101% | 94.1% |  | 110% | 108% | 99.4% | 105% |  |  |  |
| COc1ccc(/C=C2\Oc3cc(C)c(Cl)cc3C2=O)cc1OC | 109% | 94% | 95% | 89.5% | 112% | 97.9% | 87.2% | 87.4% | 91% | 73.2% | 102% | 98.3% | 82.3% | 103% | 108% | 109% | 107% | 89.9% |  |  |
| COC(=O)[C@@]12CC[C@@H](C)[C@]3(C[C@@H](c4ccoc4)OC3=O)[C@H]1CC[C@@H]1O[C@@]12C | 96.9% | 94.8% | 98.8% | 78.9% | 103% | 105% | 94.4% | 107% | 110% | 110% | 102% | 91.4% | 104% | 103% | 110% | 98.7% | 102% | 110% |  |  |
| CC1=C(C/C=C(\C)CCC[C@H](C)CCC[C@H](C)CCCC(C)C)C(=O)c2ccccc2C1=O | 114% | 114% | 99.7% | 71.7% | 95.6% | 104% | 103% | 102% | 101% | 94.9% | 100% | 105% |  | 111% | 119% | 105% | 111% | 106% |  | 103% |
| CCOC(=O)c1c(-c2cc(OC)c(OC)c(OC)c2)csc1N | 101% | 110% | 105% | 75.9% | 93.3% | 99.2% |  | 83.7% | 92.3% | 27.2% | 106% | 101% | 118% | 84.3% | 96.4% | 104% | 83.8% | 90.3% |  | 90.9% |
| CCCCCCCCCCCCCCn1c2ccccc2c2c3c(c4c5cc(OC)ccc5oc4c21)C(=O)NC3=O | 113% | 105% | 101% | 88.5% | 109% |  | 93.2% | 103% | 123% | 114% | 103% | 100% |  | 106% | 110% | 95.6% | 107% | 112% |  |  |
| COc1cccc2c(=O)c3c(sc12)c(NCCN(C)C)nc1ccccc13 | 49.1% | 26.2% | 34.9% | 12.2% | 47.2% | 8.6% (active) |  | 20.9% | -14.6% (active) | -21.2% (active) | 25.2% | 40.8% | -14.4% (active) | 21% | 24.9% | 13.6% | 29.4% | -20.1% (active) | -15.7% (active) |  |
| Cc1cc(C)c(S(=O)O)c(C)c1 | 97.8% | 105% | 108% | 110% | 104% | 103% |  |  | 109% | 102% | 115% | 114% | 111% | 129% | 120% | 104% |  | 102% | 92.7% |  |
| O=C(C[Si](CC(=O)c1cccc(C(F)(F)F)c1)CC(=O)c1cccc(C(F)(F)F)c1)c1cccc(C(F)(F)F)c1 | 94.1% | 36.7% | 69.5% | 31.4% |  | 79.1% | 41.7% | 14.4% | -19.2% (active) | 5.27% (active) | 90.9% | 91.4% | 88.3% | 48.3% | 37.8% |  | 78.4% | 4.44% (active) | 60.4% | 98.3% |
| CCOC(=O)n1cc(C2=C(c3cn(C)c4ccccc34)COC2=O)c2ccccc21 | 57.8% | 45.2% | 23.9% | 34.8% |  | 26.6% | 13.2% | 16.8% | 18.3% | 14% | 16.5% | 29.9% | 28.8% | 14.7% | -29.8% (active) | 9.62% (active) | 2.15% (active) |  | -14.3% (active) |  |
| Nc1nc(-c2ccnc(Cl)c2)nn1-c1nc2ccccc2s1 | 108% | 96.5% | 101% | 87% |  | 96.9% | 95% | 101% | 119% | 120% | 102% | 95.9% | 102% | 99.1% | 114% | 96.8% | 104% |  | 96.2% |  |
